Test results reported in PMC4336329 (PLoS ONE, 2015).
Among all 310,000 compounds or so, about 2,200 (0.71%) showed an effect of 50% or more. Effects have a minus sign here. Only a selection was taken, and strong results are over-represented in it overall.

Target: human ether-à-go-go-related gene (hERG) potassium channel (human, UniProt Q12809)
Assay: primary screen, population patch clamp on CHO cells stably expressing hERG; higher = less effect of the substance

Chain of human ether-à-go-go-related gene (hERG) potassium channel (Q12809 whole entry, looked up): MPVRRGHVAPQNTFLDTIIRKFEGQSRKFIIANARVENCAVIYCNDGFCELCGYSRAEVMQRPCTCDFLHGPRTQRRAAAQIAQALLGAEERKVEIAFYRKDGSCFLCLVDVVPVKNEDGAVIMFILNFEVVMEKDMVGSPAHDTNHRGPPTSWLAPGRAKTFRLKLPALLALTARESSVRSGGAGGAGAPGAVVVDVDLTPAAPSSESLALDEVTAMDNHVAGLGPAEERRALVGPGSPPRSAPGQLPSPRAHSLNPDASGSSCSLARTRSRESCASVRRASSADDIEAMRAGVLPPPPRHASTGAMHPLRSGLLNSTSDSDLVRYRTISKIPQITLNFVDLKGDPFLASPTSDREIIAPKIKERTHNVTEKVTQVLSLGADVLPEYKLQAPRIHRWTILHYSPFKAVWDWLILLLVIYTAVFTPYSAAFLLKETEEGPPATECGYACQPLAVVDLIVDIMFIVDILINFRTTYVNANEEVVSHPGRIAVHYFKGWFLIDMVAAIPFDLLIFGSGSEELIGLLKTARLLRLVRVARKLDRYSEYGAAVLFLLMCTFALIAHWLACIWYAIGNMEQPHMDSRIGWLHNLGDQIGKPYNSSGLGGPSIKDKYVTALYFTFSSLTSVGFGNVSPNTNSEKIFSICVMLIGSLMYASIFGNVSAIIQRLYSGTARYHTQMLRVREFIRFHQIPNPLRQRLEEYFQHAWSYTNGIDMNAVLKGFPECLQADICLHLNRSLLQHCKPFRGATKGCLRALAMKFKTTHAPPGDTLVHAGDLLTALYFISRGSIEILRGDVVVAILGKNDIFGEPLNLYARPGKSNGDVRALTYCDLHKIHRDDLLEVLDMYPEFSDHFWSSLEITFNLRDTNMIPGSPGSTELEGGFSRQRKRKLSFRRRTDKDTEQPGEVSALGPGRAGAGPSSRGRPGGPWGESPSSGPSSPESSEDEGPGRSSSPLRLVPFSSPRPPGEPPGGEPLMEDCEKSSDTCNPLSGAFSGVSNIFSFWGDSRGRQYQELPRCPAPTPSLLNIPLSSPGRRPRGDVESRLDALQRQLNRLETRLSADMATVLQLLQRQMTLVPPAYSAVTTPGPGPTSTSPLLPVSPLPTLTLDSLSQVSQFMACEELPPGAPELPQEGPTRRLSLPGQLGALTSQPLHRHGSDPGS

Structure (SMILES) | hERG current change (%, negative = inhibition) at 1uM [%]
CC(OC(=O)CCC1CCCCC1)C(=O)Nc1ccc(S(N)(=O)=O)cc1 (stereo not shown) | 9.83
CN(C(=O)COC(=O)/C=C/c1ccc2ccccc2n1)C1CCS(=O)(=O)C1 (stereo not shown) | 12.9
C=CCc1ccccc1OCC(O)CN1CCN(c2ccccc2OC)CC1.Cl (stereo not shown) | -52.3
Clc1ccc(C2=C3CCCCn4c(-c5ccccc5)c[n+](c43)C2)cc1.[Br-] | -83.1
CN1CCC(=O)N([C@H](COc2ccccc2)Cc2ccccc2)CC1 | -8.2
COC(=O)c1cc(S(=O)(=O)NCC2CCN(Cc3cc(C)ccc3C)CC2)c[nH]1 | 2.48
COc1ccc(C(C(O)C(=O)c2c[nH]c3ccccc23)N2CCN(c3ccccc3)CC2)cc1 (stereo not shown) | 4.75
CCOc1cc(N2CCOCC2)c(OCC)cc1NC(=O)c1ccc(C)s1 | -1.15
Fc1cccc(Cl)c1CSc1ccc2nnc(-c3ccccn3)n2n1 | 1.37
O=C(O)c1ccc(S(=O)(=O)NC2CCCCCC2)cc1 | 13.5
CC1(C)Cc2c(cnn2-c2ccccc2)C(NC(=O)c2ccoc2)C1 (stereo not shown) | -91.7
O=C(Nc1ccnn1C1CCN(Cc2cccc(O)c2)CC1)C1CCCC1 | -14.2
COCCn1cc(C(=O)NCc2ccco2)c2c3ccccc3n(C)c2c1=O | 5.73
O=C(CN1CCN(Cc2ccccc2)CC1)NC(=O)NC1CCCCC1 | -16.1
CCOC(=O)c1ccc2c(c1)n(CC)c(/C=C/Nc1ccccc1)[n+]2CC.[I-] | -86.7
CCOC(=O)c1cc(-c2ccccc2)sc1NC(=O)CSc1nnc(N)s1 | 2.01
COc1ccc(C2NCCc3[nH]cnc32)cc1 (stereo not shown) | 0.887
CC(C)(C)CN1CCC(n2nccc2NC(=O)c2ccccc2Cl)CC1 | 4.68
COc1ccccc1-n1c(O)c(/C=C2\C=Nc3ccccc32)c(=O)[nH]c1=O | 11.9
COC(=O)C1CC(=O)N(c2ccc(C)cc2)C1 (stereo not shown) | 4.3
CC1CC(C)CN(C(=S)Nc2ccc(OC(F)F)cc2)C1 (stereo not shown) | -45.1
COc1ccc(NC(=O)CN(C)C(=O)CCCc2nc3ccccc3s2)cc1 | -15.7
COc1cccc(CNC23CC4CC(CC(C4)C2)C3)c1OCc1ccccc1.Cl | 3.29
OC(COc1ccccc1)CN1CCCC1 (stereo not shown) | 9.18

Structure (SMILES) | hERG current change (%, negative = inhibition) at 1uM [%]
O=C1CCN(CCc2ccccc2)CCN1[C@H](COc1ccccc1)c1ccccc1 | -82.8
COC(=O)C1=C(C)Nc2nc3ccccc3n2C1c1ccccc1F (stereo not shown) | 8.31
CC(=O)N1CCCc2cc(S(=O)(=O)NC(C(=O)NC(C)c3ccccc3)C(C)C)ccc21 (stereo not shown) | 1.38
C=CCn1c(O)c(C(C)=NCCN2CCCCC2)c(=O)[nH]c1=O | 8.8
COc1ccc(N2CCN(C(=O)c3cc(=O)c4cc(Cl)ccc4o3)CC2)cc1 | -81.5
CCN(c1ccccc1)S(=O)(=O)c1cccc(C(=O)NCC2(N(C)C)CCCCC2)c1 | -11
COc1ccc(Cc2nc3c4c(ncn3n2)Oc2ccc3ccccc3c2C4c2ccc(OC)c(OC)c2)cc1 (stereo not shown) | 5.71
COc1ccccc1N(C)S(=O)(=O)c1ccc(Cl)c(C(=O)NC2=NCCS2)c1 | 21.6
CCCOC(=O)c1ccc(NC(=O)CN(C)Cc2cccs2)cc1 | 11.8
COc1ccc(/C=C(/NC(=O)c2ccc([N+](=O)[O-])cc2)C(=O)NCCCN(C)C)cc1 | -65.3
O=C(Nc1ncnc2sc3c(c12)CCCCC3)c1ccc(F)cc1 | 14.2
O=C(CCOc1ccccc1)Nc1ccnn1C1CCN(Cc2ccccc2)CC1 | 2
CCOC(=O)Cn1nnc(-c2cccc(OC)c2)n1 | 9.82
Cc1cccc(CN2CCN(CC(=O)NCCCN3CCCC3=O)C2=O)c1 | 11.8
CCOC(=O)C1(CCOc2ccccc2)CCN(Cc2ccc(NC(C)=O)cc2)CC1 | -38.6
COCCn1c(SCC(=O)N2CC(=O)Nc3ccccc32)nc2ccccc2c1=O | -3.74
Cc1cc2nn(-c3ccc(Cl)cc3)nc2cc1N | 14
O=[N+]([O-])c1ccc(OCCCCN2CCCCC2)cc1 | -59.4
CN1CCN(CC#CC(C)(O)C2CC3C=CC2C3)CC1.Cl (stereo not shown) | 10.8
COc1ccc2[nH]c(C)c(C(=O)CN3CCN(C/C=C/c4ccccc4)CC3)c2c1 | 5.17
Cc1c(S(=O)(=O)N2CCN(c3cccc(Cl)c3)CC2)c(=O)n(C)c(=O)n1C | 5.16
Cc1ccc(S(=O)(=O)N2CCN(c3ccc([N+](=O)[O-])c4cccnc34)CC2)cc1 | 7.53
CN(Cc1c(F)cccc1Cl)C(=O)CNC(=O)c1ccc2c(c1)OCO2 | 13.8
CC(C)(C)N(CC#CCC(O)(c1ccccc1)C1CCCC1)CCO (stereo not shown) | 15.6

Structure (SMILES) | hERG current change (%, negative = inhibition) at 1uM [%]
COc1ccccc1Nc1nc(N)nc(CN2CCC(C)CC2)n1 | -37.3
COc1ccc(C(=O)N/N=C/c2ccc(OC)c(CN3CCN(c4ccc(F)cc4)CC3)c2)cc1 | -83.5
Cl.Clc1ccc(CN2C3=NCCCN3c3ccccc32)cc1 | -54.3
CCOc1cccc(CN2CCN(CCc3ccccc3)C(CCO)C2)c1O (stereo not shown) | -20.1
O=c1c2c(-c3cccs3)csc2ncn1-c1ccc(Br)cc1 | -2.84
Cc1ccc(CN2C3CCCC2CC(NC(=O)Nc2cccc(F)c2)C3)cc1 (stereo not shown) | -85.2
COc1cc(/C(C)=N/N2CCN(Cc3ccc(C)cc3)CC2)ccc1O | -3.97
Cc1c(C(=O)OC2CCCCC2)sc2nc[nH]c(=O)c12 | 16
COc1ccc(-c2csc(N(CCCN(C)C)C(=O)c3ccccc3Cl)n2)cc1.Cl | -12.5
CCn1c(SCC(=O)N2CCCCCC2)nc2ccccc2c1=O | 2.02
Cc1ccc2cc(CCNC(=O)c3ccc(S(=O)(=O)N4CCOCC4)cc3)c(=O)[nH]c2c1C | 11.8
Br.COc1ccccc1NS(=O)(=O)c1cc(N2Cc3ccccc3C2=N)ccc1N1CCOCC1 | -61.2
O=C(Nc1ccnn1C1CCN(Cc2ccccc2OCCO)CC1)c1cccc(F)c1 | -6.97
COc1ccc(N2CCN(CC(O)COc3cc(C)ccc3C)CC2)cc1.Cl (stereo not shown) | -9.86
COc1ccc2c(c1)c(=O)c(C(=O)c1ccccc1)cn2Cc1ccccc1 | -21.1
Cc1ccc(S(=O)(=O)NCc2ccc(C(=O)NCCCN3CCN(C)CC3)cc2)cc1 | 13.4
COc1cc(C(CCN2CCCC2)c2c(OC)cc(OC)c3ccc(=O)oc23)cc(OC)c1OC (stereo not shown) | -26.2
Cc1ccc(C(=O)NCCCNCCCNC(=O)c2ccc(C)nc2)cn1 | -10.3
N#Cc1cccc(S(=O)(=O)N2CCN(c3ccnc4cc(Cl)ccc34)CC2)c1 | -57.2
CCN1CCN(c2nc(-c3ccccn3)nc3ccccc23)CC1 | -17.5
CN(Cc1ccccc1)C(=O)C1CCN(S(=O)(=O)c2ccc(-n3cnnn3)cc2)CC1 | -62
Oc1c(Br)cc(/C=N/n2c(-c3ccccc3)n[nH]c2=S)c(Br)c1O | 17.1
Cl.Fc1cccc(Nc2c3c(nc4ccccc24)CCC3)c1 | -9.35
CC(C)OCCCn1c(=N)c(S(=O)(=O)c2ccccc2)cc2c(=O)n3ccccc3nc21 | -0.118

Structure (SMILES) | hERG current change (%, negative = inhibition) at 1uM [%]
CCCCCN(C(=O)CCC(=O)OCc1ccccc1C)c1c(N)n(CCCC)c(=O)[nH]c1=O | 7.65
O=c1[nH]c(CN2CCOCC2)nc2cc(Cl)ccc12 | 4.78
CCC(C)NCCCCOc1ccc(Br)cc1.O=C(O)C(=O)O (stereo not shown) | -0.232
O=C(OCCN(CCOC(=O)c1ccncc1)S(=O)(=O)c1cccs1)c1ccncc1 | -51.5
CCn1nc(C)cc1C(=O)Sc1cccc(Cl)c1 | 10.9
COc1ccccc1C(=O)N/C(=C/c1ccc(Br)cc1)C(=O)NCCCn1ccnc1 | -84.8
COc1ccc2c(c1)sc(N)[n+]2Cc1cc(C)cc2cccnc12.[Br-] | -26.5
CCCCc1n(CC(=O)c2ccc(Cl)cc2)c2ccccc2[n+]1C.[Br-] | 10.7
CCOc1ccc(N2C(=O)CC(NCCNc3ccc([N+](=O)[O-])cn3)C2=O)cc1 (stereo not shown) | -37.8
CN(C)CCNc1nc2c(c(=O)[nH]c(=O)n2C)n1CC(O)COc1ccc(Cl)cc1Cl (stereo not shown) | -30.6
CCCCN(CCCC)CCNC(=O)CN1C(=O)CSc2ccc(S(=O)(=O)N3CCOCC3)cc21 | -3.76
N#CCCn1cc(C(=O)Nc2ccc(C(=O)O)cc2)c(-c2ccc([N+](=O)[O-])cc2)n1 | 16
COc1cc(NC(c2ccccc2)c2ccccc2)cc(OC)c1OC | 5.7
O=C(CN1CCN(C(=O)N2CCCCC2)CC1)Nc1ccc(F)cc1 | -76.5
CCOC(=O)N1CCN(C(=O)/C(=C/c2cccs2)NC(=O)c2ccc(OC)c(OC)c2)CC1 | -64.7
CCC(CC)NC(=O)Nc1ccccc1C | 11.5
CC(=O)Nc1ccc2oc(C)nc2c1 | 22.4
O=C(Nc1cccc(Cl)c1N1CCCC1)c1ccc([N+](=O)[O-])o1 | 9.79
CCN(CC)CCN1C(=O)c2ccccc2NC1c1ccc(Br)cc1 (stereo not shown) | -82.8
CSc1ccc(CN2CCC(Oc3cccc(C(=O)N4CCCC4)c3)CC2)cc1 | -36.7
COc1ccc2c(c1)[nH]c1c(=O)n(CC3CCCO3)cnc12 (stereo not shown) | 14.6
COC(=O)c1ccccc1NC(=S)NC(=O)c1ccc(C)cc1 | 9.88
